About 7,900 targets were measured; listed, in parts, are those with a hit and a random draw of the rest. About 0.6% of all pairs of compound and target were hits.
Columns and labels:
Experiment in all cases: log2 fold change, soluble protein after heating vs DMSO (PISA); higher = thermal stabilisation; K562 cells, 10 uM, 30 min; active = over 0.2 and 3.5 SD of the protein, either way, in both replicates (recomputed)
[1] = compound: COC1=CC=C(C=C1)CN2C=CC3=C2C=C(C=C3)C(=O)NO
Procedure, shortened: (§1)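 Values are thermal stability changes relative to control samples and are taken from duplicates. They are stated as log2 fold changes. Before quantification by TMTpro 16plex LC-MS/MS with equalised channel sums, K562 cells at 2×10^6 cells/mL were treated with 10 μM compound for 30 min, heated in aliquots for 3 min across 48°C-58°C, pooled, extracted in PBS with 0.5% NP-40 at 4°C, and centrifuged at 21,000xg for 90 min to give the soluble supernatant.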

filanesib = compound: CON(C)C(=O)N1N=C(c2cc(F)ccc2F)S[C@@]1(CCCN)c1ccccc1 [filanesib]
Procedure, shortened: as §1

zotarolimus = compound: CO[C@H]1C[C@@H]2CC[C@@H](C)[C@@](O)(O2)C(=O)C(=O)N2CCCC[C@H]2C(=O)O[C@H]([C@H](C)C[C@@H]2CC[C@H](n3cnnn3)[C@H](OC)C2)CC(=O)[C@H](C)/C=C(\C)[C@@H](O)[C@@H](OC)C(=O)[C@H](C)C[C@H](C)/C=C/C=C/C=C/1C [zotarolimus]
Procedure, shortened: as §1

idasanutlin = compound: COc1cc(C(=O)O)ccc1NC(=O)[C@@H]1N[C@@H](CC(C)(C)C)[C@](C#N)(c2ccc(Cl)cc2F)[C@H]1c1cccc(Cl)c1F [idasanutlin]
Procedure, shortened: as §1

alisertib = compound: COc1cc(Nc2ncc3c(n2)-c2ccc(Cl)cc2C(c2c(F)cccc2OC)=NC3)ccc1C(=O)O [alisertib]
Procedure, shortened: as §1

[2] = compound: COc1cc2nc(-c3cc(F)ccc3O)nc(N[C@@H]3CNC[C@H]3C(C)(C)O)c2cc1OC
Procedure, shortened: as §1

gefitinib = compound: COc1cc2ncnc(Nc3ccc(F)c(Cl)c3)c2cc1OCCCN1CCOCC1 [gefitinib]
Procedure, shortened: as §1

[3] = compound: COc1cccc2cc(-c3nc([C@H]4CC[C@H](C(=O)O)CC4)n4ncnc(N)c34)[nH]c12
Procedure, shortened: as §1

lapatinib = compound: CS(=O)(=O)CCNCc1ccc(-c2ccc3ncnc(Nc4ccc(OCc5cccc(F)c5)c(Cl)c4)c3c2)o1 [lapatinib]
Procedure, shortened: as §1

pictilisib = compound: CS(=O)(=O)N1CCN(Cc2cc3nc(-c4cccc5[nH]ncc45)nc(N4CCOCC4)c3s2)CC1 [pictilisib]
Procedure, shortened: as §1

Measured: log2 fold change

DNAJC1 (UniProt Q96KC8)
inactive: [1] -0.023 | filanesib -0.138 | zotarolimus -0.039 | idasanutlin -0.064 | alisertib 0.001 | [2] -0.17 | gefitinib 0.008 | [3] 0.022 | lapatinib -0.078 | pictilisib 0.017

EIF4E2 (UniProt O60573)
inactive: [1] -0.062 | filanesib -0.089 | zotarolimus 0.058 | idasanutlin 0.024 | alisertib 0.059 | [2] -0.043 | gefitinib 0.043 | [3] -0.251 | lapatinib 0.033

EPHX2 (UniProt P34913)
inactive: [1] -0.019 | filanesib -0.096 | zotarolimus -0.017 | idasanutlin -0.089 | alisertib -0.053 | [2] -0.009 | gefitinib 0 | [3] 0.055 | lapatinib -0.041 | pictilisib 0.062

CYB561A3 isoform 2 (UniProt Q8NBI2)
inactive: [1] -0.026 | filanesib -0.073 | zotarolimus 0.011 | idasanutlin -0.066 | alisertib 0.041 | [2] 0.023 | gefitinib -0.06 | [3] 0.088 | lapatinib -0.019 | pictilisib 0.263

ELOVL1 (UniProt Q9BW60)
UniProt Q9BW60, sequence (Q9BW60 whole entry, looked up): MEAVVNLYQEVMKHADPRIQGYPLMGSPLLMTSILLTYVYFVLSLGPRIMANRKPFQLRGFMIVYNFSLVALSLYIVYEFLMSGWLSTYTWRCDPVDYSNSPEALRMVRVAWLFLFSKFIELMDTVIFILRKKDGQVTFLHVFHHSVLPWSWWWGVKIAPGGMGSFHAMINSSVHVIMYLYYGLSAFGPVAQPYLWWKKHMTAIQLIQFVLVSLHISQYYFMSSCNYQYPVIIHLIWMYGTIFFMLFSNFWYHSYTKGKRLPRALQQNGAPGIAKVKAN
inactive: [1] -0.103 | filanesib -0.139 | zotarolimus -0.051 | idasanutlin -0.051 | alisertib 0.032 | [2] -0.084 | gefitinib -0.087 | [3] 0.032 | lapatinib -0.078 | pictilisib -0.046

ERLIN2 (UniProt O94905)
UniProt O94905, sequence (O94905 whole entry, looked up): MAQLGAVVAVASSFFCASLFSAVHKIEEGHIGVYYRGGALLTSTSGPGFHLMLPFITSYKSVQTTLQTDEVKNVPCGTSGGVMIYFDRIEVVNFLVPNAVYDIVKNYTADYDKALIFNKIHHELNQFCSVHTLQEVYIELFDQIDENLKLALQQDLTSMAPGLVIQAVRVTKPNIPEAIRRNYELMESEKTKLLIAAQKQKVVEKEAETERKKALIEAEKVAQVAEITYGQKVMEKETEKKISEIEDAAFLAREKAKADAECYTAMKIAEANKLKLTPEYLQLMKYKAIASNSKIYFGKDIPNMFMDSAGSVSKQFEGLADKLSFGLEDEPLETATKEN
inactive: [1] -0.006 | filanesib 0.039 | zotarolimus 0.034 | idasanutlin 0.09 | alisertib -0.085 | [2] -0.143 | gefitinib -0.058 | [3] -0.076 | lapatinib -0.019 | pictilisib -0.09

DIAPH1 (UniProt O60610)
inactive: [1] 0.008 | filanesib 0.083 | zotarolimus 0.081 | idasanutlin 0.04 | alisertib -0.099 | [2] -0.06 | gefitinib 0.046 | [3] -0.193 | lapatinib 0.075 | pictilisib 0.006

ESYT1 isoform 2 (UniProt Q9BSJ8)
inactive: [1] 0.042 | filanesib 0.013 | zotarolimus 0.08 | idasanutlin 0.08 | alisertib -0.094 | [2] 0.008 | gefitinib 0.053 | [3] -0.122 | lapatinib 0.089 | pictilisib -0.038

FAAP100 (UniProt Q0VG06)
inactive: [1] -0.008 | filanesib -0.012 | zotarolimus -0.025 | idasanutlin 0.055 | alisertib -0.044 | [2] -0.095 | gefitinib 0.036 | [3] 0.004 | lapatinib 0.011 | pictilisib -0.067

EXOC8 (UniProt Q8IYI6)
inactive: [1] 0.005 | filanesib -0.044 | zotarolimus 0.056 | idasanutlin -0.072 | alisertib 0.014 | [2] 0.038 | gefitinib -0.047 | [3] -0.003 | lapatinib -0.054 | pictilisib -0.156

FAM83D (UniProt Q9H4H8)
inactive: [1] -0.009 | filanesib 0.062 | zotarolimus 0.051 | idasanutlin -0.109 | alisertib -0.135 | [2] 0.018 | gefitinib 0.05 | [3] -0.034 | lapatinib 0.021 | pictilisib -0.136

CTSA (UniProt P10619)
UniProt P10619, sequence (P10619 whole entry, looked up): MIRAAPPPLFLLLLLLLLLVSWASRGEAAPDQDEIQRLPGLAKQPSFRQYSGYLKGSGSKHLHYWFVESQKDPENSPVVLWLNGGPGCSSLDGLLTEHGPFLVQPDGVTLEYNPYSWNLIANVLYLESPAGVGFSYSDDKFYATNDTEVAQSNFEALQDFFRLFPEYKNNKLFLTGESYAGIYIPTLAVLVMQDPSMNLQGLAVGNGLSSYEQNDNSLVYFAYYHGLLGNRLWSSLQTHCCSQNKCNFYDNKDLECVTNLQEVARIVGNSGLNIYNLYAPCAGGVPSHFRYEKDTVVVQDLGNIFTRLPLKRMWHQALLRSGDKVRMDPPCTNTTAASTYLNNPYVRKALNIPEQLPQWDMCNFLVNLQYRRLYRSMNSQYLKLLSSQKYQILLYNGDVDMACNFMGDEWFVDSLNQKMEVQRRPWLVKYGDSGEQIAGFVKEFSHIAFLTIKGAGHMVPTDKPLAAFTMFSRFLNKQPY
inactive: [1] 0.01 | filanesib -0.111 | zotarolimus -0.024 | idasanutlin 0.015 | alisertib 0.029 | [2] 0.023 | gefitinib 0.1 | [3] 0.065 | lapatinib 0.045 | pictilisib 0.038

DNAJB1 (UniProt P25685)
UniProt P25685, sequence (P25685 whole entry, looked up): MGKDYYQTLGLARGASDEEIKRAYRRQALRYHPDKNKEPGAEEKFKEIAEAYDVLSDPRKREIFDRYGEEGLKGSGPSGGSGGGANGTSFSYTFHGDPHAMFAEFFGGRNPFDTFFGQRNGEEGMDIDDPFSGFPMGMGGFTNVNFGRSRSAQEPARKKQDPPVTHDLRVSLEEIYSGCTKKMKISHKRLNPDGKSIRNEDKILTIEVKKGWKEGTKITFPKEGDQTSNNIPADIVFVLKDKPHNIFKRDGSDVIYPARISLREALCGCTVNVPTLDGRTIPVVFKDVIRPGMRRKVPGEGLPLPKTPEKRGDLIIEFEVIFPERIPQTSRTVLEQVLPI
inactive: [1] 0.07 | filanesib -0.013 | zotarolimus 0.007 | idasanutlin -0.032 | alisertib -0.063 | [2] 0.046 | gefitinib 0.06 | [3] 0.003 | lapatinib -0.032 | pictilisib 0.005

DUS3L (UniProt Q96G46)
inactive: [1] 0.069 | filanesib 0.018 | zotarolimus 0.001 | idasanutlin 0.011 | alisertib -0.071 | [2] 0.01 | gefitinib 0.02 | [3] 0.035 | lapatinib -0.037 | pictilisib -0.181

DNAJC19 (UniProt Q96DA6)
UniProt Q96DA6, sequence (Q96DA6 whole entry, looked up): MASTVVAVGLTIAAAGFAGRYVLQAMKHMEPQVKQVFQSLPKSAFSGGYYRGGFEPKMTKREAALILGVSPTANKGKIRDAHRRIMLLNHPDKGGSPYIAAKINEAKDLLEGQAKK
inactive: [1] 0.096 | filanesib -0.155 | zotarolimus 0.016 | idasanutlin -0.004 | alisertib -0.022 | gefitinib 0.006 | [3] 0.045 | lapatinib -0.012 | pictilisib 0.025
active: [2] -0.205

FADS1 (UniProt F5GYH4)
inactive: [1] -0.373

EEF1A1 (UniProt P68104)
UniProt P68104, sequence (P68104 whole entry, looked up): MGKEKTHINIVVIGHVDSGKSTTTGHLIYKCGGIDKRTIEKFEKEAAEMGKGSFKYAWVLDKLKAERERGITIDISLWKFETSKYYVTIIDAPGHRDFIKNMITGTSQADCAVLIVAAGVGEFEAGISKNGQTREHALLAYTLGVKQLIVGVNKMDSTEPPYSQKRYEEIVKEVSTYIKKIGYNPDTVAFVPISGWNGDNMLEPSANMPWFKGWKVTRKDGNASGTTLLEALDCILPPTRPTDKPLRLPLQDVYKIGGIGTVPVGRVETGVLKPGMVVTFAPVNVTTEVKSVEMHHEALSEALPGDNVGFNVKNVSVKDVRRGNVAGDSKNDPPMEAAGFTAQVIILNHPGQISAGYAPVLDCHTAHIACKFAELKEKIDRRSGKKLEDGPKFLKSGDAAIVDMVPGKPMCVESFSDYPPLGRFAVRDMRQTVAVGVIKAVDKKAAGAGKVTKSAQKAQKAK
inactive: [1] 0.081 | filanesib -0.119 | zotarolimus 0.182 | idasanutlin -0.086 | alisertib -0.347 | [2] -0.216 | gefitinib -0.029 | [3] -0.034 | lapatinib 0.1

CYP51A1 (UniProt Q16850)
UniProt Q16850, sequence (Q16850 whole entry, looked up): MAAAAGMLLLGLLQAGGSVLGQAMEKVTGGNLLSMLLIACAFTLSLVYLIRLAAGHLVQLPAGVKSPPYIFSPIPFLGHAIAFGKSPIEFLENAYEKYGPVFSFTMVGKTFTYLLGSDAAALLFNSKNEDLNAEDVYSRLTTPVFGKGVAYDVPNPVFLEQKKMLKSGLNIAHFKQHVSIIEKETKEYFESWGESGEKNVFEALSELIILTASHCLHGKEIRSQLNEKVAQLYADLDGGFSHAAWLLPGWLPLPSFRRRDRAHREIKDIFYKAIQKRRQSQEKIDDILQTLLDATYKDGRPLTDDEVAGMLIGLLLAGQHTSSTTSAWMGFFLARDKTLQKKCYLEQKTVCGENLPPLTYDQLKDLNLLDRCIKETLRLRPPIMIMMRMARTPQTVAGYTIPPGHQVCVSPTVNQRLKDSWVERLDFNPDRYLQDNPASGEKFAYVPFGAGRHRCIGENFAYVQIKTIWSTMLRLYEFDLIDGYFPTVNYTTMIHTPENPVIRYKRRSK
active: lapatinib 0.401
inactive: [1] -0.035 | filanesib 0.217 | zotarolimus -0.11 | idasanutlin 0.099 | alisertib -0.025 | [2] -0.005 | gefitinib 0.009 | [3] -0.105 | pictilisib -0.216

CUX1 isoform 3 (UniProt P39880)
inactive: [1] 0.068 | filanesib 0.001 | zotarolimus -0.002 | idasanutlin 0.012 | alisertib -0.047 | [2] -0.024 | gefitinib 0.009 | [3] 0.008 | lapatinib 0.013 | pictilisib 0.054

DOHH (UniProt Q9BU89)
UniProt Q9BU89, sequence (Q9BU89 whole entry, looked up): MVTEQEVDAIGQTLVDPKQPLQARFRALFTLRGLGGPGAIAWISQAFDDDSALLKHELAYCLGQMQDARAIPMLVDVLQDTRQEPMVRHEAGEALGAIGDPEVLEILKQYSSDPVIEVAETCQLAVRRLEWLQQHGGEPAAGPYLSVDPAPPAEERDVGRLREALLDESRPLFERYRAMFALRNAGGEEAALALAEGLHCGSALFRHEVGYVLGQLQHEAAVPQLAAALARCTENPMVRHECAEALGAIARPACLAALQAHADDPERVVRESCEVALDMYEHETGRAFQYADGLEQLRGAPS
inactive: [1] -0.4 | filanesib -0.151 | zotarolimus 0.022 | idasanutlin -0.038 | alisertib -0.062 | [2] -0.041 | gefitinib 0.201 | [3] 0.084 | lapatinib -0.006 | pictilisib -0.171

EIF4A1 (UniProt P60842)
UniProt P60842, sequence (P60842 whole entry, looked up): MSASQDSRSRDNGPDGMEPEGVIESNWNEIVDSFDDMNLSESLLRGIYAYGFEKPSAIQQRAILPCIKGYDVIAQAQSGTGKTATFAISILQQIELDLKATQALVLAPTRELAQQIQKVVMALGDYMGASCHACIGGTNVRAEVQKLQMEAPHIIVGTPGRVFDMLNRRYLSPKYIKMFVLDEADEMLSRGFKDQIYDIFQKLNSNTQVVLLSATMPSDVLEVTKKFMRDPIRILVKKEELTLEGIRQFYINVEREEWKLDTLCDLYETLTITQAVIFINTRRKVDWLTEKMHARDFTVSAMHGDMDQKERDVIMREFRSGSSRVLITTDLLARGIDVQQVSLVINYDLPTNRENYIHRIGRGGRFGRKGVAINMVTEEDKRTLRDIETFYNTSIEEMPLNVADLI
inactive: [1] 0.061 | filanesib -0.11 | zotarolimus -0.009 | idasanutlin -0.075 | alisertib -0.004 | [2] -0.01 | gefitinib 0.004 | [3] -0.027 | lapatinib 0.016 | pictilisib -0.088

DCAF6 isoform 3 (UniProt Q58WW2)
inactive: [1] -0.007 | filanesib -0.017 | zotarolimus -0.045 | idasanutlin -0.026 | alisertib -0.081 | [2] -0.023 | gefitinib -0.01 | [3] 0.059 | lapatinib 0.016 | pictilisib 0.001

DBNL isoform 3 (UniProt Q9UJU6)
inactive: [1] 0.096 | filanesib 0.006 | zotarolimus -0.018 | idasanutlin 0.02 | alisertib 0.025 | [2] -0.002 | gefitinib 0.021 | [3] -0.016 | lapatinib 0.016 | pictilisib 0.027

CWC27 (UniProt Q6UX04)
UniProt Q6UX04, sequence (Q6UX04 whole entry, looked up): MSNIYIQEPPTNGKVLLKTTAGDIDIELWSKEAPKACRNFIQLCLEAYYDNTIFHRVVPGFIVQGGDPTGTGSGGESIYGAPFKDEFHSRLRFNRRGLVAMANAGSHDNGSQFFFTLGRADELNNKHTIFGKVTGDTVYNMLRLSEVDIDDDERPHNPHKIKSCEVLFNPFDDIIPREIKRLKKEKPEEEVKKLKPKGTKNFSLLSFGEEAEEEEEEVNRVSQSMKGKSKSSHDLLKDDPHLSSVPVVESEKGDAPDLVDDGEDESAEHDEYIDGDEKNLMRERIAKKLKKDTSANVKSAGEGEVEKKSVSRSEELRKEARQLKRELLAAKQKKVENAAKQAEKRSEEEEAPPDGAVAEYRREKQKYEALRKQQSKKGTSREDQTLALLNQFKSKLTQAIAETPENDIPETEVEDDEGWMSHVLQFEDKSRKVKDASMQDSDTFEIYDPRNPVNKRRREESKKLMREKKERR
inactive: [1] 0.047 | filanesib -0.017 | zotarolimus -0.068 | idasanutlin 0.014 | alisertib -0.043 | [2] 0.061 | gefitinib 0.021 | [3] -0.046 | lapatinib -0.004 | pictilisib -0.036

EFL1 (UniProt Q7Z2Z2)
inactive: [1] -0.021 | filanesib -0.069 | zotarolimus 0.022 | idasanutlin -0.071 | alisertib -0.013 | [2] 0.042 | gefitinib 0.019 | [3] 0.033 | lapatinib -0.034 | pictilisib -0.016

EXOC1 (UniProt Q9NV70)
inactive: [1] -0.056 | filanesib 0.01 | zotarolimus 0.038 | idasanutlin -0.084 | alisertib 0.015 | [2] 0.131 | gefitinib -0.045 | [3] -0.129 | lapatinib -0.011 | pictilisib -0.021

DHX16 (UniProt O60231)
UniProt O60231, sequence (O60231 whole entry, looked up): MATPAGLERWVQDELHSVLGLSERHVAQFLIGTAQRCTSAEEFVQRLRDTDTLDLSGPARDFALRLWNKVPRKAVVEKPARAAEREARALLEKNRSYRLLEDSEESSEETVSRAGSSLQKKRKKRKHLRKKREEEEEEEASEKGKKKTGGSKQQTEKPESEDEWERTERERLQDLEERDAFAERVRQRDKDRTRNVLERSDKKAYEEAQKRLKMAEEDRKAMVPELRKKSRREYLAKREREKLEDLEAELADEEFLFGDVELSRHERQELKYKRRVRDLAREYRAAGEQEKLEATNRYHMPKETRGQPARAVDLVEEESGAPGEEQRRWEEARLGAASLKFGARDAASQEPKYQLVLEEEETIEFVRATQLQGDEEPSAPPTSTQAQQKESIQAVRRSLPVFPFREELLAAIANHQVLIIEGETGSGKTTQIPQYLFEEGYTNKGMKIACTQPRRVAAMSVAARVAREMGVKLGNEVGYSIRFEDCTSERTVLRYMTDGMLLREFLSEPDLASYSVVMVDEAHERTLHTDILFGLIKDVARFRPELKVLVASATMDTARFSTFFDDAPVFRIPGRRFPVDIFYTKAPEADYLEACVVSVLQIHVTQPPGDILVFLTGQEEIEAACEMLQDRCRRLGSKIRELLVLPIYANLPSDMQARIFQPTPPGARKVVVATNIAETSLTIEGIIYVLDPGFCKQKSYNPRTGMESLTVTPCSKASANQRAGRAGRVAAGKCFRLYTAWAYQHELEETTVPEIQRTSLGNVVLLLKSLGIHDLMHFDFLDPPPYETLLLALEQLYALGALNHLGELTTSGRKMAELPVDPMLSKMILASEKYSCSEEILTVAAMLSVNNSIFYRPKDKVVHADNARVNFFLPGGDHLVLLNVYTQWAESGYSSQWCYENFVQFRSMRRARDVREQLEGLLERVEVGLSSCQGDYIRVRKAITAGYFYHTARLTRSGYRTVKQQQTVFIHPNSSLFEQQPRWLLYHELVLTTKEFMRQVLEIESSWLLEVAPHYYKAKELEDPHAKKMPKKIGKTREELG
inactive: [1] 0.008 | filanesib 0.096 | zotarolimus 0.023 | idasanutlin -0.03 | alisertib -0.079 | [2] 0.028 | gefitinib 0.043 | [3] 0.04 | lapatinib 0.02 | pictilisib -0.012

DTYMK (UniProt P23919)
inactive: [1] -0.043 | filanesib -0.09 | zotarolimus -0.023 | idasanutlin -0.065 | alisertib -0.014 | [2] 0.047 | gefitinib -0.108 | [3] 0.152 | lapatinib -0.026 | pictilisib -0.054
